# Reference: PubChem BioAssay (NCATS)
# Results filed as inconclusive are left out. A call without a number means that no potency is given here. Calls of active or inactive are those of the source. Calls follow the shape of the dose curve; as a rule, active = well fitted inhibition curve with a large enough effect; inconclusive = small, poorly fitted or top-dose-only effect; inactive = flat fitted curve, though single readings scatter.
# Target: Dual specificity protein kinase CLK4 (Homo sapiens) (UniProt Q9HAZ1)
# Test: qHTS Assay for Inhibitors of CDC-like Kinase 4 (ADP-Glo Assay) (AID 1771); also: nearly all actives have a fitted effect of over 70% in size
# Details: recombinant CLK4, ADP-Glo luminescence; series mostly up to 80 µM
# Protocol: NIH Molecular Libraries Probe Production Centers Network [MLPCN] NIH Chemical Genomics Center [NCGC] MLPCN Grant: 1R03MH084827-01 Assay Submitter (PI): Tom Misteli NCGC Assay Overview: Clk4 (Invitrogen, cat# PV3839) was assayed using ATP and the RS repeat peptide (AnaSpec cat # 61722) as substrates. In the assay, the ADP levels were detected using Promega ADP-Glo technology wherein the remaining ATP from the kinase reaction is first depleted with an ATPase reagent followed by a reagent that contains and enzyme which converts the ADP produced to ATP as well as Ultra-Glo luciferase and D-luciferin which generates a bioluminescence signal from the ATP. The positive control for the assay was TG003 (Sigma-Aldrich, cat# 300801-52-9) which has been described as an inhibitor of Clk 4[1].
# NCGC Assay Protocol Summary: Two uL/well of substrate-buffer solution (100 uM RS peptide, 1 uM ATP, 1x ADP-Glo Buffer A, 2 mM MgCl2, 0.5 mM EGTA, 2.5 mM DTT, 0.01% Triton X-100, final concentrations) was dispensed into 1536-well plates (Greiner, solid white, medium binding assay plates) with the Aurora Discovery BioRAPTR Flying Reagent Dispenser (FRD; Beckton-Dickenson). Twenty-three nanoliter of compound and control solutions were transferred to the assay plate using a Kalypsys pin-tool followed by 0.5 uL/well Clk4-buffer solution (25 nM Clk4, 1x ADP-Glo Buffer A, 2 mM MgCl2, 0.5 mM EGTA, 2.5 mM DTT, 0.01% Triton X-100 final concentration) dispensing for a total kinase reaction volume of 2.5 uL/ well. After 1 hr of room-temperature incubation, 2.5 uL ADP-Glo reagent was added and incubated at room temperature for 45 min to stop the kinetic reaction and degrade residual ATP. The ADP product was then converted to ATP by adding 5 uL per well of ADP-Glo Reagent II to yield a total assay volume of 10 uL/ well. Luminescence was detected after 30 min room temperature incubation with the Perkin Elmer Viewlux.
# Potency is read from the fitted curve at half-maximal effect.
# Sequence of Dual specificity protein kinase CLK4 (Homo sapiens) (Q9HAZ1 whole entry, looked up): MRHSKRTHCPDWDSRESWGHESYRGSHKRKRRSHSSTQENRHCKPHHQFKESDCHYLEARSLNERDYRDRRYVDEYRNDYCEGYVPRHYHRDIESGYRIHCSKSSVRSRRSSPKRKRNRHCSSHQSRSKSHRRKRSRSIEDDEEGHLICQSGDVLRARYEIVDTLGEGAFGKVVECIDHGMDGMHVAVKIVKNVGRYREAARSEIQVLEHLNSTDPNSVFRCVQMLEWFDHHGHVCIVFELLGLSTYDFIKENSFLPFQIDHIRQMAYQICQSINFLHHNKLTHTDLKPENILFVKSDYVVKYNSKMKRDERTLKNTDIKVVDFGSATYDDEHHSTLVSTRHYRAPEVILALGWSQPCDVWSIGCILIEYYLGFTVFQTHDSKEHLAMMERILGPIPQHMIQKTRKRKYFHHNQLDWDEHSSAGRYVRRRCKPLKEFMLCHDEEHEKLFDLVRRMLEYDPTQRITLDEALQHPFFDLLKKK
row,SMILES,Potency
1,Cc1cccc(CNc2ncncc2-c2ccccc2C)c1,inactive
2,Cc1nc2cnc(Oc3cccc(Cl)c3)nc2n(Cc2ccc(F)cc2)c1=O,inactive
3,COc1cccc(Cn2c(=O)cnc3cnc(Nc4cccc(OC)c4)nc32)c1,2.24 µM (active)
4,CN1CCN(c2ncnc3ccc(-c4ccccc4C(F)(F)F)cc23)CC1,inactive
5,O=c1c(CCc2ccccc2)nc2cnc(N3CCNCC3)nc2n1Cc1cccs1,inactive
6,COc1ccccc1-c1ccc2ncnc(N3CCNCC3)c2c1,14.1 µM (active)
7,FC(F)(F)c1ccccc1-c1nc(NCc2cccnc2)c2ccccc2n1,inactive
8,CN(C)C(=O)c1ccc(-c2nc(N3CCOCC3)c3ccccc3n2)cc1,inactive
9,COc1cccc(-c2nc(NC3CC3)c3ccccc3n2)c1,7.08 µM (active)
10,COc1ccccc1CNc1ncncc1-c1ccc2c(c1)OCO2,2 µM (active)
11,COCCn1c(=O)c(CCc2ccccc2)nc2cnc(OCc3ccccc3)nc21,inactive
12,CN(Cc1ccco1)c1nc(-c2ccccc2C(F)(F)F)nc2ccccc12,28.2 µM (active)
13,Cc1cnc(CNc2ncnc3ccc(-c4ccccc4C)cc23)cn1,25.1 µM (active)
14,COCCn1c(=O)c(-c2cccc(C#N)c2)nc2cnc(OCc3ccccc3)nc21,inactive
15,COc1cccc(Nc2ncc3ncc(=O)n(Cc4ccc(F)cc4)c3n2)c1,2.51 µM (active)
16,c1cncc(CNc2nc(-c3cccnc3)nc3ccccc23)c1,12.6 µM (active)
17,Cn1cc(-c2nc3cnc(N4CCNCC4)nc3n(CCc3ccccc3)c2=O)c2ccccc21,inactive
18,COc1ccc2[nH]cc(CCNc3ncncc3-c3ccoc3)c2c1,15.8 µM (active)
19,Clc1ccccc1-c1ccc2ncnc(NCCN3CCOCC3)c2c1,25.1 µM (active)
20,O=c1c(CCc2ccccc2)nc2cnc(Oc3ccccc3)nc2n1C1CC1,inactive

row,SMILES,Potency
1,COc1cccc(-c2nc(NCc3cccnc3)c3ccccc3n2)c1,17.8 µM (active)
2,COc1ccccc1CNc1ncncc1-c1ccccc1Cl,inactive
3,COc1ccc(Oc2ncc3nc(-c4ccccc4)c(=O)n(C[C@H]4CCCO4)c3n2)cc1,inactive
4,c1cn(-c2ncnc3ccc(-c4ccoc4)cc23)cn1,0.199 µM (active)
5,N#CCCn1c(=O)c(-c2ccc(Cl)cc2)nc2cnc(N3CCOCC3)nc21,inactive
6,COc1ccccc1-c1nc(N2CCN(C)CC2)c2ccccc2n1,inactive
7,COc1cccc(Cn2c(=O)c(CCc3ccccc3)nc3cnc(N4CCN(C)CC4)nc32)c1,inactive
8,CN(C)c1ccc(-c2cncnc2NCCN2CCOCC2)cc1,inactive
9,COc1ccc2[nH]cc(CCNc3ncnc4ccc(-c5cccc(C#N)c5)cc34)c2c1,15.8 µM (active)
10,COCCn1c(=O)c(CCc2ccccc2)nc2cnc(N(C)C)nc21,inactive
11,CN(Cc1ccco1)c1cc(-c2ccc3c(c2)OCO3)ncn1,3.16 µM (active)
12,COc1ccccc1-c1nc(Nc2ccncc2)c2ccccc2n1,12.6 µM (active)
13,COCCn1c(=O)c(CCc2ccccc2)nc2cncnc21,inactive
14,CN(C)c1ncc2nc(-c3ccccc3)c(=O)n(C)c2n1,inactive
15,CCNc1ncc2nc(-c3ccccc3)c(=O)n(CCC#N)c2n1,inactive
16,COCCn1c(=O)c(-c2ccc(F)cc2)nc2cnc(Nc3cccc(OC)c3)nc21,inactive
17,COc1ccc2[nH]cc(CCNc3ncncc3-c3cccc(C#N)c3)c2c1,25.1 µM (active)
18,COc1ccc(CNc2ncncc2-c2ccccc2OC)c(OC)c1,inactive
19,CN(Cc1ccco1)c1nc(-c2cccnc2)nc2ccccc12,14.1 µM (active)
20,COc1ccc(Oc2ncc3nc(-c4cccc(C#N)c4)c(=O)n(Cc4cccc(OC)c4)c3n2)cc1,inactive
